Measurements taken from PubChem BioAssay (NCI).
The panel holds about 83,000 compounds, 20% with a hit somewhere; the sample as a whole holds those more often.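 In brief: 96-well plates, 48 h treatment, single concentration, percent growth endpoint.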 A number with no mark means an inactive call. Calls of active or inactive are those of the source. Rule for the calls: active = growth percent below 10; inactive = the rest.

system: SF-268 CNS; assay: NCI-60 one-dose screen, 48 h (100 = growth as untreated, 0 = no growth, -100 = all killed); details: 10 µM unless noted

| Structure (SMILES) | growth |
| --- | --- |
| O=C1C2C3C=CC(O3)C2C(=O)N1Nc1ccccc1 (stereo not given) | 102% |
| Cc1cc(C)n2nc(SCC(=O)Nc3sc4c(c3C(N)=O)CCC4)nc2n1 | 113% |
| COc1ccc(Nc2ccnc(NCCCNc3ccnc4cc(Cl)ccc34)n2)cc1 | -28.6% (active) |
| Oc1[nH]c2ccccc2c1/C=c1/ccc2c(c1)N=C(c1cc(F)cc(F)c1)N=2 | 80.8% |
| CCC1=C(c2ccc(OC)cc2)C(C)(C)Oc2c1ccc(O)c2CN1CCCC1 | 54.3% |
| CN(C)c1ccc(/C=C(\C#N)c2nc3ccccc3c(=O)[nH]2)cc1 | 69.4% |
| Cc1cccc(Cl)c1NC(=O)c1ccc2nc(NC(=O)NC3CC(C)(C)NC(C)(C)C3)sc2c1 | 70.4% |
| CCC(=O)Nc1ccccc1C#C/C=C\C#Cc1ccccc1C(F)(F)F | 67.8% |
| Nc1ccc2c3c(cccc13)-c1ccccc1-2 | 78.4% |
| CC[C@]1(O)CC2CN(CCc3c([nH]c4ccccc34)[C@@](C(=O)OC)(c3cc4c(cc3OC)N(C)[C@H]3[C@@](O)(C(=O)OC)[C@H](OC(C)=O)[C@]5(CC)C=CCN6CC[C@]43[C@@H]65)C2)C1 (stereo not given in full) | 4.83% (active) |
| COc1ccc(/C=N/NC(=O)c2ccc(S(C)(=O)=O)cc2)cc1OC | 102% |
| C=CCCCCCCCCC(=O)[O][Sn]([CH2]CCC)([CH2]CCC)[CH2]CCC | -97.3% (active) |
| Cc1cc(CC(=O)O)n(C)c1C(=O)c1ccc(Cl)cc1 | 114% |
| Fc1ccc(-c2nnc(/C=C/c3cn(-c4ccccc4)nc3-c3ccccc3)o2)cc1 | 103% |
| COC(=O)[C@]12CC[C@@H](C)[C@H](C)[C@@H]1C1=CC[C@@H]3[C@@]4(C)C=C(O)C(=O)[C@@]5(C)COC(=C54)C[C@@]3(C)[C@]1(C)CC2 | -45.3% (active) |
| Nc1ccc(S(=O)(=O)Nc2ncccn2)cc1 | 108% |
| CC1CC(C)/C(=N/NC(N)=O)C(C(O)CC2CCC(=O)NC2=O)C1 (stereo not given) | 34.1% |
| O=C(/C=C/c1cc2ccccc2[nH]c1=O)c1ccc(Cl)cc1 | 30.7% |
| CSc1nc2c(c(=O)[nH]1)C(c1ccc(Cl)cc1)C1=C(N2)/C(=C/c2ccc(Cl)cc2)CNC1 (stereo not given) | 10.1% |
| ClC1=C(Cl)C(Cl)=C(Cl)C1=Cc1ccc(Cl)cc1 | -69.3% (active) |
| O=C1C(Cl)=C(N=Nc2c(Cl)c(O)c3ccccc3c2O)C(=O)c2ccccc21 | 77.9% |
| N#Cc1cnc2cc(OC[C@H](O)CO)c(NC(=O)CC3CSSC3)cc2c1Nc1ccc(OCc2cccc(F)c2)c(Cl)c1 | -56.3% (active) |
| CN(CC(=O)Nc1nc2ccccc2[nH]1)S(=O)(=O)c1ccc(Cl)cc1 | 67% |
| COC(=O)[C@]12CC[C@@H](C)[C@H](C)[C@@H]1C1=CC[C@@H]3[C@@]4(C)C[C@@H](OC(=O)c5ccco5)[C@H](O)[C@@](C)(CO)[C@@H]4[C@H](O)C[C@@]3(C)[C@]1(C)CC2 | -79.6% (active) |
| Fc1ccc(-c2nc(Nc3ccc(-c4nc5ccccc5[nH]4)cc3)nc(N3CCOCC3)n2)cc1 | -82.7% (active) |
| CO[C@H]1/C=C/O[C@@]2(C)Oc3c(C)c(O)c4c(O)c(c(/C=N/N5CCN(C)CC5)c(O)c4c3C2=O)NC(=O)/C(C)=C\C=C\C(C)[C@H](O)[C@@H](C)[C@@H](O)[C@@H](C)[C@@H](OC(C)=O)[C@@H]1C (stereo not given in full) | 109% |
| COc1ccc(-n2nnc(C(=O)O)c2-c2cc(OC)c(OC)c(OC)c2)cc1 | 115% |
| O=C(Nc1ccc(OCc2nnc(-c3ccccc3)o2)c(F)c1)Nc1ccc(Cl)c(C(F)(F)F)c1 | 36.2% |
| Cc1cc(C(C)(C)C)cc(C)c1CC1=NCCN1 | 100% |
| COc1ccc(-c2csc(NC(=O)c3cc(OC)c(OC)c(OC)c3)n2)cc1 | 102% |
